USP2a inh = qHTS Assay for Inhibitors of Ubiquitin-specific Protease USP2a | Ubiquitin carboxyl-terminal hydrolase 2 (Homo sapiens), O75604 | USP2a enzymatic assay, qHTS inhibition | Potency, µM (doses to about 38.3 µM), without a hit: at the highest dose activity change, negative = inhibition, hits mostly inhibitors | 0.1% of 60,000 active | AID 927, 2007; further: nearly all actives have a fitted effect of over 60% in size
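Coupled readout: USP2-cleaved Ub-PLA2 (20nM final) turns over NBD C6-HPC (20uM final), Ex 460nm/Em 535nm after 2.5 h, time-zero read flagging artifacts. Enzyme (20nM final, pH 8.0 Tris) given 30 min RT with compound first; NEM defines full inhibition.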
TSHR agonist = qHTS Assay for Agonists of the Thyroid Stimulating Hormone Receptor. Thyrotropin receptor (Homo sapiens), P16473. HEK293-CNG-TSHR cells (CNG channel as cAMP sensor), membrane potential dye, cAMP. Potency, µM (series often up to 57.1 µM), inactives show at the top dose activation, usual class: activators. 0.48% of 73,000 active. AID 926, 2007; active means well fitted activation curve with a large enough effect in the main read-out, with a control signal flat, not every such curve was filed as active; inconclusive means small, poorly fitted or top-dose-only effect, or a change in a side signal; inactive means no such curve, though single readings can be large or run the other way; % of control where 0% means no effect;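 further: the control signal comes from parental cells without the receptor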
Target sequence (P16473 whole entry, looked up): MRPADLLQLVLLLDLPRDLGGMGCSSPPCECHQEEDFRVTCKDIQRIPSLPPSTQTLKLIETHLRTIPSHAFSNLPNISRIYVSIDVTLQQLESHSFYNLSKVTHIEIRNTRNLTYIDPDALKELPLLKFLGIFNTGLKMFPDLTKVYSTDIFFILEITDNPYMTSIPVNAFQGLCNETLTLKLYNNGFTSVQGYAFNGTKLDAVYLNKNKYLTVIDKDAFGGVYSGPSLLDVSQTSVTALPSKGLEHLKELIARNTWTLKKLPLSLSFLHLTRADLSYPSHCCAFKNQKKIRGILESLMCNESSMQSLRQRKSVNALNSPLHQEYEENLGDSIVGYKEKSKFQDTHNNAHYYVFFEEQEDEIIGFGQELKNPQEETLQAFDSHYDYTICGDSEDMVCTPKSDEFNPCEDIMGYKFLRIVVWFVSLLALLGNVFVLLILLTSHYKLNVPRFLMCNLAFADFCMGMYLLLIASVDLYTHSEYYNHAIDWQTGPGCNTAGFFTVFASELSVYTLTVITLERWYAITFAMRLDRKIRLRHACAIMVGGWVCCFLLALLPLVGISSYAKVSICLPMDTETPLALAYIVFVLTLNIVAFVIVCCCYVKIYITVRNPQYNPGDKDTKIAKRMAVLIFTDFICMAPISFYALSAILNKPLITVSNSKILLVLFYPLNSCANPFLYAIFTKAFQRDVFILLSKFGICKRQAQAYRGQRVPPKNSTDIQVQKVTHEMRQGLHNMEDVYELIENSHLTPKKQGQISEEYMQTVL
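HEK 293 cells stably expressing TSHR and a modified CNG channel, with CNG-only parental cells as counterscreen, were preloaded 60 min at room temperature with membrane potential dye containing 100 uM RO 20-1724. Compound exposure was 30 min, and depolarization was read as fluorescence at 590 nm.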
PK Bst = Pyruvate Kinase; Potency, µM; 1.2% of 51,000 active; purified pyruvate kinase, luminescence ATP production; ribose 5-phosphate activator present at AC10; in the data active means potency below about 11 µM; inconclusive means mostly about 12 µM to 25 µM;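 the screen sought inhibitors and activators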;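 further: scaled between full activation by ribose 5 phosphate and full inhibition by luteolin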
GBA mod = Glucocerebrosidase. 1.1% of 48,000 active. Lysosomal acid glucosylceramidase (Homo sapiens), P04062. Potency, µM. purified enzyme, resorufin glucoside fluorescence (screen aimed at inhibitors), 20 min. AID 360, 2006; in the data active means potency below about 15 µM; inconclusive means mostly about 16 µM to 33 µM;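 further: the screen sought inhibitors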
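Wild-type enzyme at 0.2 nM final in 50mM citric acid/KH2PO4, 10mM sodium taurocholate, 0.01% tween-20, pH 5.9, with resorufin beta-D-glucopyranoside at 30 uM final. Compounds titrated, 20 min at RT, red fluorescence read; AC50 from titration.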
UbGFP stabilizer = Ubiquitin-GFP Assay. Potency, µM (highest dose often 45.9 µM), without a hit: at the highest dose activation (GFP accumulation), most hits filed as activators. AID 526, 2006. Ubiquitin-GFP reporter cells, proteasome inhibition, GFP fluorescence; response scale: untreated = 0%, 10 µM MG-132 = 100%. 67,000 tested, under 10 active; active means well fitted activation curve with a large enough effect, not every such curve was filed as active; inconclusive means small, poorly fitted or top-dose-only effect, or another doubt; inactive means no such curve, though single readings can be large or run the other way
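GFP accumulation read-out: laser plate cytometry counting ubiquitin(G76V)-GFP-expressing U2OS cells after 4 hr compound exposure at 37 °C. Titrations spanned 46 uM to 2.9 nM; 0% = basal, 100% = 10 uM MG-132; concentration-response curves fitted.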
HEK293 cAMP ctrl = qHTS Assay for Agonists of the Thyroid Stimulating Hormone Receptor: Activators of Intracellular cAMP Concentrations in Parental HEK 293; parental HEK293 CNG cAMP sensor, membrane potential fluorescence; Potency, µM (doses to about 57.1 µM), for inactives: at the highest dose activation, most hits filed as activators; 2.5% of 73,000 active; further: % of control where 0% means no effect; nearly all actives have a fitted effect of over 55% in size
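Counterscreen for endogenous-receptor signalling: CNG-channel HEK 293 cells report cAMP rise by membrane depolarization. After 60 min dye equilibration with 100 uM RO 20-1724, compounds incubated 30 min before bottom-read fluorescence at 590 nm.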
Numbers without * were called inactive; i = inactive; ? = inconclusive; nt = no result given; [ ] = dose if it differs, or a comment. A selection: hits, their analogues and other compounds. The true share with any hit is near 4.1%. Unless noted, the call rests on the fitted dose curve; in most records, active means well fitted curve in the direction sought with a large enough effect; inconclusive means small, poorly fitted or top-dose-only effect, or another doubt; inactive means no such curve, though single readings can be large; an effect the other way counts as inactive or inconclusive. Potency means the concentration at half of the fitted maximal effect.

SMILES	USP2a inh	TSHR agonist	PK Bst	GBA mod	UbGFP stabilizer	HEK293 cAMP ctrl
Cc1ccc(Cl)cc1N1CCN(S(=O)(=O)c2ccc3c(c2)OCCO3)CC1	22%	9%	>57	?	-1%	20%
COc1ccc(Nc2nc(N)nc(CN3CCOCC3)n2)cc1	-4%	-25%	>57	>77	-2%	-4%
CCCCNc1nc(C)nc2c1nc(-c1ccccc1)n2CC1CCCN1CC (centres undefined)	nt	?	nt	nt	20%	16µM*
CN(C)c1ccc(-c2cncnc2NCCN2CCOCC2)cc1	1%	4%	nt	nt	-4%	-1%
Cc1ccc(-c2nnc(Nc3ccccc3)o2)cc1	2%	5%	0.46*	>77	0%	15%
Cc1ccc(-n2ncc3c(=O)[nH]c(SCC(=O)N4CCCc5ccccc54)nc32)cc1	28%	?	>57	nt	-2%	40µM*
CCc1nnc(NC(=O)c2cccc(S(=O)(=O)N3CCN(c4ccccc4)CC3)c2)s1	36%	-5%	>57	9.8*	-3%	-4%
COCCNc1c(-c2ccc(O)cc2)nc2ccc(Cl)cn12	-1%	-18%	>57	6.9*	-3%	-10%
COc1ccc(CC(=O)N2CCN(c3ccccn3)CC2)cc1	25%	13%	>57	>77	-3%	-7%
Cc1noc(C)c1-c1cncnc1NCc1ccccc1	30%	6%	nt	nt	-3%	6%
CC(Oc1ccc(Br)cc1)C(=O)N1CCc2ccccc21 (centres undefined)	-4%	?	>57	>77	-1%	25µM*
Oc1ccc2ccccc2c1Cc1c(O)ccc2ccccc12	nt	6%[11.4 µM]	nt	nt	5%[9.17 µM]	19%[11.4 µM]
Oc1ccc2cc(SSc3ccc4cc(O)ccc4c3)ccc2c1	nt	?	nt	nt	nt	6%
CC1CCN(C(c2ccccc2)c2nnnn2C(C)(C)C)CC1 (centres undefined)	nt	?	>57	>77	-5%	20µM*
O=C(Nc1cccc(C(F)(F)F)c1)N1CCC(c2nc(-c3ccc(F)cc3)no2)CC1	0%	3%	>57	?	-3%	12%
N#CCCn1c(=O)c(-c2ccc(F)cc2)nc2cnc(N3CCOCC3)nc21	61%	1%	nt	nt	-8%	8%
CCOC(=O)N1CCc2c(sc3c2C(=O)NC(c2ccccc2)N3)C1 (centres undefined)	8%	?	i	4*	1%	?
Cc1cccc(CN2CCN([C@@H](c3ccccc3)c3ccc(Cl)cc3)CC2)c1	36%[17.1 µM]	-11%[25.6 µM]	nt	nt	12%[20.5 µM]	27%[25.6 µM]
CC(=O)Nc1cccc(NC(=O)Nc2ccc(C(C)=O)cc2)c1	-7%	-18%	i	>77	2%	-14%
COC(=O)c1ccccc1NC(=O)c1cc(OC)cc(OC)c1	-25%	?	>57	nt	-5%	25µM*
c1cncc(-c2nnc(-c3ccco3)o2)c1	-7%	-2%	>57	>77	2%	4%
N[C@@H](CCCCO)C(=O)O	nt	2%[11.4 µM]	nt	nt	-12%[9.17 µM]	-2%[11.4 µM]
CC(=O)C1=C(O)C=C(c2ccco2)CC1c1ccco1 (centres undefined)	26%	?	>57	>77	4%	16µM*
c1ccc(CN2CCN(c3nc(-c4ccccc4)nc(-n4ccnc4)n3)CC2)cc1	0%	?	4.4*	nt	7%	?
Cc1cc(C)c(/C=C2/C(=O)Nc3ccccc32)[nH]1	4%	?	nt	nt	-3%	1.6µM*
SMILES	USP2a inh	TSHR agonist	PK Bst	GBA mod	UbGFP stabilizer	HEK293 cAMP ctrl
CCC[C@@H]1C[C@@]1(CCC)[C@@H](NC(=O)Oc1ccccc1)c1ccc(C(=O)OC)cc1	nt	12%	nt	nt	nt	-2%
COc1ccc(CN[C@H](C)C(=O)O)cc1	nt	1%[11.4 µM]	nt	nt	1%[9.17 µM]	2%[11.4 µM]
CCOC(=O)CCN1C(=O)[C@H]2[C@H]3[C@H](O)[C@H](O)C/C(=N/OC[C@@H](O)COCc4ccco4)[C@H]3CC[C@@H]2C1=O	nt	5%[11.4 µM]	nt	nt	nt	2%[11.4 µM]
FC(F)(F)c1ccccc1-c1ccc2ncnc(NCc3cccs3)c2c1	131%	?	nt	nt	2%	10µM*
COc1ccc(OCC(O)Cn2c(=N)n(Cc3ccccc3)c3ccccc32)cc1 (centres undefined)	12%	?	>57	14*	-5%	-39%
Cc1cc(C(=O)Nc2ccccn2)no1	-9%	-1%	>57	>77	-1%	1%

Bioassay records (PubChem BioAssay)
